# Reference: PubChem BioAssay (EPA / NIEHS)
# Inconclusive results are not listed. Active and inactive are the calls of the source. Rule for the calls: active = hit-call score of the fitted dose curve at least 0.9, where 1 is the maximum; inconclusive = response in the unintended direction; inactive = score below 0.9.
# Key:
# [1] = target: Androgen Receptor/SRC-1 Co-activator, AR (gene 367) (UniProt P10275); assay: OT_AR_ARSRC1_0960: Odyssey Thera (OT) 16-hour HEK293T Protein-Complementation Assay for Androgen Receptor/SRC-1 Co-activator (AID 2283353);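 note: actives raise the signal above DMSO so potency reflects increased AR and SRC-1 complex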
# Sequence of Androgen Receptor/SRC-1 Co-activator, AR (gene 367) (P10275 whole entry, looked up, the tested form may be a part): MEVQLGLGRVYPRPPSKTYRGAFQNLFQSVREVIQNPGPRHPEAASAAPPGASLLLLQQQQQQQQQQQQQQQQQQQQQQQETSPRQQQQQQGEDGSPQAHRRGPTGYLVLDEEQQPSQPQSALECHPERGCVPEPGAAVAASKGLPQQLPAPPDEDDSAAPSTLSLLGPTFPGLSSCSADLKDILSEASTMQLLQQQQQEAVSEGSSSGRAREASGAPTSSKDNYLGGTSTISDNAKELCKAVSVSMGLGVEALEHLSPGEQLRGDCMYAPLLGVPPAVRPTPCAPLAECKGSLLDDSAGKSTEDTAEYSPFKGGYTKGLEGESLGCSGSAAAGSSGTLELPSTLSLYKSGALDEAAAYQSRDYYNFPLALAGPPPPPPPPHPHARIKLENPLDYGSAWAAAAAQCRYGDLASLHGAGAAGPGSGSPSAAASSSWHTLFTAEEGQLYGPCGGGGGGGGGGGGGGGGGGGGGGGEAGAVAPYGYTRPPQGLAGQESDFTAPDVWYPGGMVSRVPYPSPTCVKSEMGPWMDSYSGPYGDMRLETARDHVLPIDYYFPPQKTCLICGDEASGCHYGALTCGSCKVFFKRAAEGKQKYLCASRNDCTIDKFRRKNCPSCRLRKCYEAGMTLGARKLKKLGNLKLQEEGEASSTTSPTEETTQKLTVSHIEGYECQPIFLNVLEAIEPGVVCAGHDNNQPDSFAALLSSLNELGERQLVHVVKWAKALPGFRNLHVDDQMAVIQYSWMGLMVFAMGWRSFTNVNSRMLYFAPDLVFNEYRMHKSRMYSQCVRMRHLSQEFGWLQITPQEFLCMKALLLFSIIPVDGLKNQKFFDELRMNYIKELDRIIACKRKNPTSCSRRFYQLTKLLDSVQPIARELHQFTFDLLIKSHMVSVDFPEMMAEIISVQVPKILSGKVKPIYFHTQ
# Method in brief: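 Endpoint is gain-of-signal N/C fluorescence ratio in the 488 nm channel versus DMSO, from at least 400 cells per image, measured 16 h post-dosing. Cells: HEK293T stably carrying split-Venus AR/SRC-1 complementation constructs.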
# [2] = target: Androgen Receptor/SRC-1 Co-activator, AR (gene 367) (UniProt P10275); assay: OT_AR_ARSRC1_0480: Odyssey Thera (OT) 8-hour HEK293T Protein-Complementation Assay for Androgen Receptor/SRC-1 Co-activator (AID 2283354);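 note: hits raise the complementation signal above DMSO so AC50 marks enhancers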
# Method in brief: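 After 8 h dosing, stably expressing HEK293T cells with split-Venus AR/SRC-1 fusions were imaged (488, 635nm). The 488nm N/C ratio per image gave the endpoint, analysed in the positive direction against DMSO.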
# [3] = target: Estrogen receptor beta (Homo sapiens) (UniProt Q92731); assay: OT_ER_ERbERb_0480: Odyssey Thera (OT) 8-hour HEK293T Protein-Complementation Assay for Estrogen Receptor-beta/-beta Homodimer (AID 2283357);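 note: active means signal gain over DMSO baseline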
# Sequence of Estrogen receptor beta (Homo sapiens) (Q92731 whole entry, looked up, the tested form may be a part): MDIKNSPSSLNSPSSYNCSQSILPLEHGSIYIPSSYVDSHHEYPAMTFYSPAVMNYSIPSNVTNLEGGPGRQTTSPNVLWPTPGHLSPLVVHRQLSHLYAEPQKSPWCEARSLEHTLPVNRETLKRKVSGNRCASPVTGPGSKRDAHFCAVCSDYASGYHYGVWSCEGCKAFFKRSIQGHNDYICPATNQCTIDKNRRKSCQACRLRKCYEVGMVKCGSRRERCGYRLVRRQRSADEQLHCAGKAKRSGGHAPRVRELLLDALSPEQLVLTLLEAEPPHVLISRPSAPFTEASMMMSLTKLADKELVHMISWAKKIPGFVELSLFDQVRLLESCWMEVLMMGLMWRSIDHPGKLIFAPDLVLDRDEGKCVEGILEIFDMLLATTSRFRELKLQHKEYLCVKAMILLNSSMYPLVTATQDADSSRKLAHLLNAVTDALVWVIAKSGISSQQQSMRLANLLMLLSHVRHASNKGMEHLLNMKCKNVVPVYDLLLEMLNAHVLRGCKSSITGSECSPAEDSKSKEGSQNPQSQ
# Method in brief: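 Fluorescence gain from complemented reporter fragments on ER-beta LBD homodimer in HEK293T was quantified against DMSO controls after 8 h treatment, fixation in 4% formaldehyde and Draq5 staining.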
# [4] = target: human Peroxisome Proliferator-activated Receptor alpha (PPARa), PPARA (gene 5465) (UniProt Q07869); assay: NVS_NR_hPPARa: NovaScreen (NVS) Nuclear Receptor Binding Assay for human Peroxisome Proliferator-activated Receptor alpha (PPARa) (AID 2283359);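 note: activity means loss of TR-FRET signal versus DMSO baseline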
# Sequence of human Peroxisome Proliferator-activated Receptor alpha (PPARa), PPARA (gene 5465) (Q07869 whole entry, looked up): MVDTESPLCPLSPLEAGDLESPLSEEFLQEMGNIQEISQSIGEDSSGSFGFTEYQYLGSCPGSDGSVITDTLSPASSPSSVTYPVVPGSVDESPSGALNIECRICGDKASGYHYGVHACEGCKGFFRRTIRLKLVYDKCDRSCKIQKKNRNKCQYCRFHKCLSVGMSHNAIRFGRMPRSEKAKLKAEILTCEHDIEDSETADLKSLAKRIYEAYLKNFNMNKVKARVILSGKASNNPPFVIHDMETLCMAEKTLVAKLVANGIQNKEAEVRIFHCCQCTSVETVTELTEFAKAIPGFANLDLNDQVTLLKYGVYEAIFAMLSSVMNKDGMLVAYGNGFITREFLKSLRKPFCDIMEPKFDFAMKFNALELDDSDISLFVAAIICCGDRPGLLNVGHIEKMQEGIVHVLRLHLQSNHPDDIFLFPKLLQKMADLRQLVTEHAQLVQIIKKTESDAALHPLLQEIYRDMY
# Method in brief: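 One-hour incubation, cell-free extracted protein, TR-FRET binding readout; signal loss vs DMSO scored. Screen: 25 uM duplicates, confirmatory dose series for actives.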
# PGR (gene 5241) = PGR (gene 5241) (UniProt P06401); assay: NVS_NR_hPR: NovaScreen (NVS) Nuclear Receptor Binding Assay for human Progestron Receptor (PR) (AID 2283360);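 note: active means loss of bound radioligand signal versus DMSO baseline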
# Sequence of PGR (gene 5241) (P06401 whole entry, looked up): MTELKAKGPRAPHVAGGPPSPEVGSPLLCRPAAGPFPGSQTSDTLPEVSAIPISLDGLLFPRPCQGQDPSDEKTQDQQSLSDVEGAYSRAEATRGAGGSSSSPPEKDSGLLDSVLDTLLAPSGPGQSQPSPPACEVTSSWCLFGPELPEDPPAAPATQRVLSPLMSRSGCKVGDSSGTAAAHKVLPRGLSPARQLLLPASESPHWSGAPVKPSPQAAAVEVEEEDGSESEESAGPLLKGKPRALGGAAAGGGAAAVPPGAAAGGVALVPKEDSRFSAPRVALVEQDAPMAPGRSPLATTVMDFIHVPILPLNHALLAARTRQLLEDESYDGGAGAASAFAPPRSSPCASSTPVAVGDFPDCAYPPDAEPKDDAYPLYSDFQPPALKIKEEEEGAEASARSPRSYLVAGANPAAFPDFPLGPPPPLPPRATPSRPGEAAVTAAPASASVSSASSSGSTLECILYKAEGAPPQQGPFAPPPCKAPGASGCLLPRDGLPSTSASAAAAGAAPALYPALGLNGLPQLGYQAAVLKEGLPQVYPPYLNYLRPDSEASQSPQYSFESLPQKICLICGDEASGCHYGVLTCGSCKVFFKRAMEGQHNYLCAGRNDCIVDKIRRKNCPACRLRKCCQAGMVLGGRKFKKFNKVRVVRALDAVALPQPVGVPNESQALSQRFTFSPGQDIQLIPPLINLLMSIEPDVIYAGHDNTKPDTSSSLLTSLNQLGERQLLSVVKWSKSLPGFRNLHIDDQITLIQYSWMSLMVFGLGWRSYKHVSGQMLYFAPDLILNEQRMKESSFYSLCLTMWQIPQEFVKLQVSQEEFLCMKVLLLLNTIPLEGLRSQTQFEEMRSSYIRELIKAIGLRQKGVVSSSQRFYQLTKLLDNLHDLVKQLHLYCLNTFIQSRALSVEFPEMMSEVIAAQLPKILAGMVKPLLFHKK
# Method in brief: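 Cell-free radioligand binding using receptor protein extracted from T47D cells, read by scintillation counting 18 hours after dosing. Loss of signal relative to DMSO baseline indicates displacement; primary screen single concentration 25 uM in duplicate, actives followed in concentration series.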
smiles,measurement,setting,value
CCOCCOCCO,outcome,[1],inactive
same,outcome,[2],inactive
NC=O,outcome,[3],inactive
CC(C)COC(=O)CCCCC(=O)OCC(C)C,outcome,[4],inactive
same,outcome,PGR (gene 5241),inactive
CCCCCCC(C=O)=Cc1ccccc1,outcome,[3],inactive
NCCOCCOCCN,outcome,[1],inactive
same,outcome,[2],inactive
same,outcome,[3],inactive
C/C=C/c1ccc(OC)cc1,outcome,[3],inactive
O=C(O)c1cccnc1,outcome,[3],inactive
same,outcome,PGR (gene 5241),inactive
CC(=O)O,outcome,PGR (gene 5241),inactive
Cc1cc(SC2=C(O)C[C@@](CCc3ccc(N)cc3)(C(C)C)OC2=O)c(C(C)(C)C)cc1CO,outcome,[1],inactive
same,outcome,[2],inactive
Nc1nc(Cl)nc2c1ncn2[C@H]1C[C@H](O)[C@@H](CO)O1,outcome,[4],inactive
CC(C)(C)c1ccccc1,outcome,[3],inactive
same,outcome,[4],inactive
C=CCCCCCCCCCCCC,outcome,[1],inactive
same,outcome,[2],inactive
same,outcome,[3],inactive
C#CC(O)C(CC)CCCC (centres undefined),AC50,[1],72.6 µM (active)
same,AC50,[2],93.7 µM (active)
same,outcome,[3],inactive
O=C1O[C@H]([C@H](O)CO)C(O)=C1O,outcome,[3],inactive
C=CCc1ccc(OC)c(OC)c1,outcome,[3],inactive
CCCCOC(=O)CCCCC(=O)OCCCC,outcome,[4],inactive
CC(C)c1cccc(C(C)C)c1NC(=O)NS(=O)(=O)c1cc(C(C)(C)O)co1,outcome,[3],inactive
same,outcome,[4],inactive
Cc1cn([C@H]2C=C[C@@H](CO)O2)c(=O)[nH]c1=O,outcome,[3],inactive
O=C(Oc1ccccc1)c1cccc(C(=O)Oc2ccccc2)c1,outcome,[1],inactive
same,outcome,[2],inactive
same,outcome,[3],inactive
same,outcome,[4],inactive
CC(COCC(C)OC(=O)c1ccccc1)OC(=O)c1ccccc1 (centres undefined),outcome,[3],inactive
CC(=O)OC1CC(C)OC(C)O1 (centres undefined),outcome,[3],inactive
C/C=C/C=C/C(=O)O,outcome,[3],inactive
OCC(O)CO,outcome,PGR (gene 5241),inactive
Oc1ccccc1O,outcome,[3],inactive
same,outcome,[4],inactive
CO[C@@H]1COCC[C@@H]1N[C@@H]1CC[C@@](C(=O)N2CCc3ncc(C(F)(F)F)cc3C2)(C(C)C)C1,outcome,[3],inactive
same,outcome,PGR (gene 5241),inactive
CC(N)=O,outcome,[3],inactive
CC(=O)OCC(COC(C)=O)OC(C)=O,outcome,[3],inactive
